Assay results published in paper PMC4336329 (PLoS ONE, 2015).
Hit rate of the full screen: of about 310,000 compounds, about 14,000 (4.5%) showed an effect of 50% or more. Effects have a minus sign here. Shown is part of a subset that was picked to be rich in strong results.

Target: human ether-à-go-go-related gene (hERG) potassium channel (human, UniProt Q12809)
Experiment: primary screen, population patch clamp on CHO cells stably expressing hERG; higher = less effect of the substance
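Note: peak tail current of the secondary pulse compared with the same well before compound.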

Sequence of human ether-à-go-go-related gene (hERG) potassium channel (Q12809 whole entry, looked up): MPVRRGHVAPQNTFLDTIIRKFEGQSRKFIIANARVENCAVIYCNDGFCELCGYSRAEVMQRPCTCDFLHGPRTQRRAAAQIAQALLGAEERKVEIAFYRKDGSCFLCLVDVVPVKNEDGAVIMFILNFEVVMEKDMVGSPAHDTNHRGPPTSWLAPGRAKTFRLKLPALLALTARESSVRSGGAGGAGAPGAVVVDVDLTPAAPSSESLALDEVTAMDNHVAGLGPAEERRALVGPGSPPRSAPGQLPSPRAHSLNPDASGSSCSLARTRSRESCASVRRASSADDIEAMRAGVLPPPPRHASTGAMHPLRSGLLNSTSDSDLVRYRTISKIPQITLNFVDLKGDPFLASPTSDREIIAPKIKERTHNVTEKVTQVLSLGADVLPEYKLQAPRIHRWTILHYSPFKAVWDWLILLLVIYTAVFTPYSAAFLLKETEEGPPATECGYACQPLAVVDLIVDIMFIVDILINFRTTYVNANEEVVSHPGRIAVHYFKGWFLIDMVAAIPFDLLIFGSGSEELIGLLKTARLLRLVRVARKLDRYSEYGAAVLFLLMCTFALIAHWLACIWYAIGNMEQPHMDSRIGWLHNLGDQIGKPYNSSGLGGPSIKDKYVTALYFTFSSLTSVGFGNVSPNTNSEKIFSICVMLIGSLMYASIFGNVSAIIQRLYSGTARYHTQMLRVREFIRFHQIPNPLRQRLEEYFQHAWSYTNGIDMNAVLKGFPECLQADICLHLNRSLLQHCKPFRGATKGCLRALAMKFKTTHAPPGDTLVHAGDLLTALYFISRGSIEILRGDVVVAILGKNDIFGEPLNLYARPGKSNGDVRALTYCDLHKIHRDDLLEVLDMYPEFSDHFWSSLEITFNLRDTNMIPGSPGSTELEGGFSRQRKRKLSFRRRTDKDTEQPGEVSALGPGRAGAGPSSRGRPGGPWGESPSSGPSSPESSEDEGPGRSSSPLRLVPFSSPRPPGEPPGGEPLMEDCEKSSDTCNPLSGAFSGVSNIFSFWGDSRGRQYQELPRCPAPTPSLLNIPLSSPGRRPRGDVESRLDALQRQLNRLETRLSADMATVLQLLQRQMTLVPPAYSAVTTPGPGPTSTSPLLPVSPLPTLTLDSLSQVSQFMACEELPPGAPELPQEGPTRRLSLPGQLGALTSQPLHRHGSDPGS

Going from `COc1ccc(-c2cc(C(F)(F)F)nc(-n3cc(Cl)cn3)n2)cc1` to `Clc1ccc(-c2ccnc(Oc3ccc4ccccc4c3)n2)cc1`, the “hERG current change (%, negative = inhibition) at 10uM” value rises from -18.5% to 7.34%.

Compared with `CCN1CCCCC(=N/O)/C(=N/O)CCCC1`, `Cn1c(CCN2CCCCC2)nc2cc(NC(=O)NC3CCCCC3)ccc21` is lower in “hERG current change (%, negative = inhibition) at 10uM” value: 25.5% for the first, 0.766% for the second.

Going from `N#CCCN(C(=O)COC(=O)COc1ccccc1Cc1ccccc1)c1ccccc1` to `O=C(Cc1ccccc1)NCc1ccc(-n2cccc2)cc1`, the “hERG current change (%, negative = inhibition) at 10uM” value rises from 15% to 29.3%.

Compared with `Cc1cccc(NC(=O)CSCC(=O)N(C)CC(=O)Nc2cccc(F)c2)c1`, `CC(=O)NCCc1nc2cc(NC(=O)COc3cccc(C)c3)ccc2n1C` is higher in “hERG current change (%, negative = inhibition) at 10uM” value: -3.01% for the first, 6.53% for the second.

First: COc1ccc(C(C)=O)cc1CN1C(=O)NC2(CCCCCC2)C1=O
Second: COC1=CC(=O)OC12CCCCC2
The “hERG current change (%, negative = inhibition) at 10uM” value of the first is lower: -3.9% for the first, 8.91% for the second.

First: COP(=O)(CC(=O)O)c1ccccc1 (stereo not shown)
Second: CC(NC(=O)COc1ccccc1)C(=O)NC1=NCCS1 (stereo not shown)
The “hERG current change (%, negative = inhibition) at 10uM” value of the first is lower: -5.99% for the first, 0.963% for the second.

Compared with `CCOC(=O)N1CCN(C(=O)CNC(=O)c2nn(-c3ccc(OC)cc3OC)c(=O)c3ccccc23)CC1`, `COc1ccc(OCC(=O)Nc2ccc3c(c2)nc(CCN2CCN(C)CC2)n3C)cc1` is lower in “hERG current change (%, negative = inhibition) at 10uM” value: -4.94% for the first, -8.47% for the second.

Going from `CCc1noc(C)c1C(=O)N(CCCOC)c1c(N)n(Cc2ccccc2)c(=O)[nH]c1=O` to `CC(C)CN(C(=O)COC(=O)c1cnccn1)c1c(N)n(Cc2ccccc2)c(=O)[nH]c1=O`, the “hERG current change (%, negative = inhibition) at 10uM” value falls from 27.3% to 16.4%.

Compared with `CN1CCN(CCc2nc3cc(NC(=O)COc4ccccc4)ccc3n2C)CC1`, `Cc1cccc(OCC(=O)Nc2ccc3c(c2)nc(CCN2CCN(C)CC2)n3C)c1` is lower in “hERG current change (%, negative = inhibition) at 10uM” value: -32.6% for the first, -37.1% for the second.

Going from `Cn1c(CCn2ccccc2=O)nc2cc(NC(=O)COc3ccccc3)ccc21` to `COc1ccc(OCC(=O)Nc2ccc3c(c2)nc(CCn2ccccc2=O)n3C)cc1`, the “hERG current change (%, negative = inhibition) at 10uM” value rises from -40.6% to -10.8%.

Going from `Cn1c(CCN2CCCCC2)nc2cc(NC(=O)COc3ccccc3)ccc21` to `Cc1cccc(OCC(=O)Nc2ccc3c(c2)nc(CCN2CCCCC2)n3C)c1`, the “hERG current change (%, negative = inhibition) at 10uM” value rises from -78% to -77.2%.

Compared with `COc1ccc(OCC(=O)Nc2ccc3c(c2)nc(CCN2CCCC2)n3C)cc1`, `COc1ccc(OCC(=O)Nc2ccc3c(c2)nc(CCN2CCCCC2)n3C)cc1` is lower in “hERG current change (%, negative = inhibition) at 10uM” value: -55% for the first, -65.5% for the second.

First: CC(=O)NCCc1nc2cc(NC(=O)c3ccccc3)ccc2n1C
Second: CC(=O)NCCc1nc2cc(NC(=O)Nc3ccccc3)ccc2n1C
The “hERG current change (%, negative = inhibition) at 10uM” value of the first is higher: -25.6% for the first, -53.8% for the second.

First: CCC(=O)NCCc1nc2cc(NC(=O)Nc3ccccc3)ccc2n1C
Second: CC(=O)NCCc1nc2cc(NC(=O)COc3ccc(C)cc3)ccc2n1C
The “hERG current change (%, negative = inhibition) at 10uM” value of the first is higher: 18.8% for the first, 14.2% for the second.

Compared with `COc1ccc(OCC(=O)Nc2ccc3c(c2)nc(CCNC(C)=O)n3C)cc1`, `Cc1ccc(OCC(=O)Nc2ccc3c(c2)nc(CCN2CCN(C)CC2)n3C)cc1` is lower in “hERG current change (%, negative = inhibition) at 10uM” value: 13.1% for the first, -55.6% for the second.

Going from `CC(C)Cn1c(N)c(C(=O)COC(=O)c2ccc(O)cc2O)c(=O)n(C)c1=O` to `Cc1ccc(OCCn2cnc3c2c(=O)n(C)c(=O)n3C)cc1`, the “hERG current change (%, negative = inhibition) at 10uM” value rises from 8.34% to 20%.

Going from `CCn1c(SCC(=O)NC2CCCC2)nnc1-c1ccncc1` to `CC(Oc1ccc(C#N)cc1)C(=O)NC1CCCC1` (stereo not shown), the “hERG current change (%, negative = inhibition) at 10uM” value falls from 16.4% to -12.9%.

First: Cc1ccc(OCC(=O)Nc2ccccc2F)cc1
Second: Cc1ccc(OCC(=O)Nc2ccc3c(c2)nc(CCN2CCCCC2)n3C)cc1
The “hERG current change (%, negative = inhibition) at 10uM” value of the first is higher: -0.548% for the first, -82.3% for the second.

Compared with `CN1C(=O)/C(=C/c2ccc(OCc3ccc(C(=O)O)cc3)c(Cl)c2)NC1=S`, `Cc1cc(C(=O)NNC(=O)c2ccc(Cl)cc2)c2ccccc2n1` is lower in “hERG current change (%, negative = inhibition) at 10uM” value: 20.4% for the first, 0.225% for the second.

First: C=CCSc1nc2ccccc2[nH]1
Second: OC1C=CSc2nc3ccccc3n21 (stereo not shown)
The “hERG current change (%, negative = inhibition) at 10uM” value of the first is higher: 25% for the first, 4.02% for the second.

First: CN(C(=O)CC1C(=O)NCCN1Cc1cccc(F)c1F)C1CC(C)(C)NC(C)(C)C1 (stereo not shown)
Second: CCC(=O)Nc1ccc2c(c1)nc(CCN1CCN(C)CC1)n2C
The “hERG current change (%, negative = inhibition) at 10uM” value of the first is lower: 26.1% for the first, 29.3% for the second.

Compared with `Cn1c(CCN2CCCCC2)nc2cc(NC(=O)C3CCCCC3)ccc21`, `Cn1c(CN2CCCC2)nc2cc(NC(=O)C3CCCCC3)ccc21` is higher in “hERG current change (%, negative = inhibition) at 10uM” value: -60.2% for the first, -4.77% for the second.

Compared with `CCOC(=O)C(=CNc1ccc2c(c1)nnn2-c1ccc(Cl)cc1)C(=O)OCC`, `Cl.NC1=NC(c2cccc(Cl)c2)N(CCc2ccc(F)cc2)C(N)=N1` (stereo not shown) is higher in “hERG current change (%, negative = inhibition) at 10uM” value: -5.02% for the first, 15.6% for the second.

First: COc1ccccc1-c1cc(C(F)(F)F)nc(S(=O)(=O)CCCC(=O)N2CCOCC2)n1
Second: O=C(NCCN1CCOCC1)c1cc(-c2cccs2)nc2ccccc12
The “hERG current change (%, negative = inhibition) at 10uM” value of the first is higher: 2.47% for the first, -13.1% for the second.

Going from `Cn1ncc(Cl)c1C(=O)NCC1CCCO1` (stereo not shown) to `OCCNc1nc(C2CC2)nc2c1nnn2Cc1ccccc1Cl`, the “hERG current change (%, negative = inhibition) at 10uM” value falls from 9.21% to -0.392%.

Going from `O=C(Cn1cc(C(=O)c2ccccc2F)c2ccccc21)NC1CC1` to `CS(=O)(=O)N(CC(=O)Nc1ccccc1C(=O)N1CCCC1)c1cccc([N+](=O)[O-])c1`, the “hERG current change (%, negative = inhibition) at 10uM” value falls from -4.44% to -13.2%.

First: CCN(CC)c1ccc(NC(=O)CSc2nnc3nc(C)cc(C)n23)cc1
Second: COc1cc(CO)ccc1Oc1nc2ccccc2n2cnnc12
The “hERG current change (%, negative = inhibition) at 10uM” value of the first is lower: -0.579% for the first, 10.7% for the second.

First: CC(=O)N1CSCC1C(=O)NNS(=O)(=O)c1cccc(C(F)(F)F)c1 (stereo not shown)
Second: CC(Oc1ccc(C#N)cc1)C(=O)c1ccc(F)c(F)c1 (stereo not shown)
The “hERG current change (%, negative = inhibition) at 10uM” value of the first is higher: 8.58% for the first, -51.6% for the second.

Compared with `CCOc1ccc(-c2csc3nc[nH]c(=O)c23)cc1`, `CC(=O)c1ccc(OCCOc2ccc(C#N)cc2)cc1` is lower in “hERG current change (%, negative = inhibition) at 10uM” value: 14.9% for the first, -49.4% for the second.

Going from `CC(=O)c1ccc(OCC(O)COc2ccc(C(C)=O)cc2)cc1` to `CC(=O)c1ccc(OCC(C)Oc2ccc(C#N)cc2)cc1` (stereo not shown), the “hERG current change (%, negative = inhibition) at 10uM” value falls from -11.3% to -62.8%.

For `COC(=O)c1ccc(OC(C)C(=O)c2ccc(C)cc2)cc1` (stereo not shown), the “hERG current change (%, negative = inhibition) at 10uM” value was -21.5%.
